The nature of experiment [1]: NCI Yeast Anticancer Drug Screen. Data for the rad50 strain (AID 155).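 Further: 0% = growth of vehicle-only cultures of the same strain.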 Conditions: S. cerevisiae rad50 strain growth inhibition; at 50.0 µM; hits give high values. In a few lines: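 A DNA repair-deficient yeast mutant serves as the test organism; compound-induced growth inhibition is calculated against vehicle-treated cells.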
Experiment [2] in a line: NCI Yeast Anticancer Drug Screen. Data for the mec2-1 strain (AID 157). Conditions: S. cerevisiae mec2-1 strain, at 50.0 µM, hits give high values. In a few lines: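 Using mec2-1 yeast: add compound, measure growth, express inhibition versus vehicle-treated cultures.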
Experiment [3] is described as follows: NCI Yeast Anticancer Drug Screen. Data for the sgs1 mgt1 strain (AID 161).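 Further: 0% = growth of cultures given vehicle only.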 Conditions: S. cerevisiae sgs1 mgt1 strain, at 50.0 µM, hits give high values. An outline of the steps:
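Growth of a repair-deficient yeast mutant was monitored after compound treatment and expressed as inhibition relative to vehicle-treated cultures.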

A short description of experiment [4]: NCI Yeast Anticancer Drug Screen. Data for the cln2 rad14 strain (AID 165).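 Further: 0% = growth equal to vehicle treated cultures.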 Conditions: S. cerevisiae cln2 rad14 strain, at 50.0 µM, hits give high values. In a few lines:
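Yeast strain cln2 rad14, bearing defects in cell cycle control and DNA repair, serves as the test system; values reflect growth inhibition compared with vehicle.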

The nature of experiment [5]: NCI Yeast Anticancer Drug Screen. Data for the bub3 strain (AID 167). Conditions: S. cerevisiae bub3 mutant strain, at 50.0 µM, hits give high values. In a few lines: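 Inhibition values come from growth of compound-treated mutant yeast normalised to vehicle-treated controls.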
Experiment [6] is described as follows: NCI Yeast Anticancer Drug Screen. Data for the mlh1 rad18 strain (AID 175). Conditions: S. cerevisiae mlh1 rad18 strain growth inhibition; at 50.0 µM; hits give high values. In a few lines:
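Steps: expose repair-defective yeast to compound; measure growth; express inhibition against vehicle-treated controls.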

Structures are written as SMILES. About 79,000 compounds went through this panel and 15% of them were active in at least one assay; those are over-represented in the sample as a whole. A number with no mark means an inactive call. Calls of active or inactive are those of the source. No stated cut-off is given here; in the data, active means growth inhibition above about 70%; inactive means the rest.

Regarding `O=Cc1cccc2[nH]ccc12`, the growth inhibition in experiment [1] was 5.9%; in experiment [2] it was -7.95%; in experiment [3], 13%; in experiment [4], -4.6%; in experiment [5] it was 7.85%; in experiment [6], 3.25%.
For the molecule `O=[N+]([O-])c1ccc(/C=N\N=C\c2ccco2)cc1`, the growth inhibition is 1.85% in experiment [1]; 16.8% in experiment [2]; -4.35% in experiment [3]; -50.1% in experiment [4]; -9.9% in experiment [5]; 4.95% in experiment [6].
`Cn1cnc([N+](=O)[O-])c1SCC(=O)O`: the growth inhibition was -36.4% in experiment [1]; -0.6% in experiment [2]; -29.5% in experiment [3]; -22.9% in experiment [4]; -17.9% in experiment [5]; -3.7% in experiment [6].
Turning to `Cc1cc2c(cc1C)C(O)CCC(=O)N2` (stereo unspecified), the growth inhibition in experiment [1] is 5.55%; in experiment [2], 3.7%; in experiment [3], 11.7%; in experiment [4], 6.85%; in experiment [5], 16%; in experiment [6], -0.05%.
For the molecule `c1ccc(CN2C3C4N(Cc5ccccc5)C2C2N(Cc5ccccc5)C(C(N2Cc2ccccc2)N4Cc2ccccc2)N3Cc2ccccc2)cc1`, the growth inhibition in experiment [1] was 10.1%; in experiment [2], 2.35%; in experiment [3] it was 21.9%; in experiment [4], 3.2%; in experiment [5], 11.8%; in experiment [6], -3.6%.
`CCCCCCCC/C(C=O)=C\c1ccc(C)cc1`: the growth inhibition in experiment [1] is 53%; in experiment [2] it was 33.8%; in experiment [3], 55%; in experiment [4], 51.7%; in experiment [5] it was 66%; in experiment [6], 62.6%.
`C/C(C(=O)O)=C1\N=C(N)NC1=O`: the growth inhibition was -3.25% in experiment [1]; -2.9% in experiment [2]; -5.5% in experiment [3]; -36.9% in experiment [4]; -17.9% in experiment [5]; -14.4% in experiment [6].
Consider `CSc1ncc(CO)c(Nc2ccc(F)cc2)n1`, for which the growth inhibition in experiment [1] is -12.7%; in experiment [2], 8.7%; in experiment [3], -16.4%; in experiment [4] it was -20%; in experiment [5], -14.9%; in experiment [6] it was -23.4%.
Turning to `CC(=O)Oc1nnc(-c2ccccc2)c(-c2ccccc2)n1`, the growth inhibition in experiment [1] is 24.5%; in experiment [2], 16.9%; in experiment [3] it was 17.1%; in experiment [4] it was 13.8%; in experiment [5], 7.4%; in experiment [6] it was 17.3%.
As for `CCOC(=O)C1(F)S(=O)(=O)OCCOS1(=O)=O`, the growth inhibition is -12.9% in experiment [1]; -9.95% in experiment [2]; -11.4% in experiment [3]; -18.4% in experiment [4]; 6.3% in experiment [5]; -9.8% in experiment [6].
Regarding `O=C(Nc1ccccc1)Oc1ccc(/C=N/Sc2cccc([N+](=O)[O-])c2)cc1`, the growth inhibition in experiment [1] is 67.1%; in experiment [2], 60.6%; in experiment [3], 73.8% (active); in experiment [4], 21.2%; in experiment [5], 73.8% (active); in experiment [6], 62.2%.
On to `CCC(=O)Nc1nc2c(ncn2C2OC(COC(=O)CC)C(OC(=O)CC)C2OC(=O)CC)c(=O)[nH]1` (stereo unspecified), for which the growth inhibition in experiment [1] is -11.6%; in experiment [2], 5.2%; in experiment [3], 18.5%; in experiment [4] it was 6.25%; in experiment [5], 6.8%; in experiment [6], -7.3%.
For `CCCCCCCCCOCC(COP(=O)([O-])OCC[N+](C)(C)C)OC` (stereo unspecified), the growth inhibition in experiment [1] is 10.2%; in experiment [2], 13.3%; in experiment [3], 1.4%; in experiment [4] it was -22.4%; in experiment [5], -7.75%; in experiment [6] it was 17.5%.
`Nc1nc(-c2ccccc2)c(N=Nc2cc(Cl)ccc2Cl)s1`: the growth inhibition in experiment [1] is 4.5%; in experiment [2] it was 1%; in experiment [3], -2.3%; in experiment [4], -5.05%; in experiment [5], 8.2%; in experiment [6], -2.1%.
`CC1(C)CC(C)(C)CC(O)(C2(O)CC(C)(C)CC(C)(C)C2)C1`: the growth inhibition was -0.95% in experiment [1]; 0.35% in experiment [2]; -2.7% in experiment [3]; -3% in experiment [4]; -5.4% in experiment [5]; 9.2% in experiment [6].
As to `CCC(=O)Oc1ccccc1OC(=O)CC`, the growth inhibition is 35.9% in experiment [1]; 18.3% in experiment [2]; 21% in experiment [3]; 11.6% in experiment [4]; 1.9% in experiment [5]; 45.2% in experiment [6].
As to `O=C(O)CCSCc1ccc(I)cc1`, the growth inhibition in experiment [1] is 35.1%; in experiment [2], 35.5%; in experiment [3] it was 54%; in experiment [4], 34.2%; in experiment [5], 47.6%; in experiment [6], 37.3%.
As for `O=C(NN=C1c2ccccc2-c2ccccc21)C(F)(F)F`, the growth inhibition in experiment [1] is 87% (active); in experiment [2] it was 2.05%; in experiment [3], 4.65%; in experiment [4] it was 31.2%; in experiment [5], 6%; in experiment [6], 21.9%.
As for `CCCCCCN(CCCCCC)C1=CC(=O)C(=O)c2ccccc21`, the growth inhibition was 52.9% in experiment [1]; 31.8% in experiment [2]; 48.4% in experiment [3]; 60% in experiment [4]; 35.1% in experiment [5]; 54.2% in experiment [6].
As to `Nc1[nH]c(=S)[nH]c(=S)c1N`, the growth inhibition is -30.6% in experiment [1]; -8.6% in experiment [2]; -15.2% in experiment [3]; -44.8% in experiment [4]; -15.3% in experiment [5]; -25.4% in experiment [6].
Take `O=C1CCC(=O)C(C(=O)CCC(=O)Nc2cccc(Cl)c2)C1` (stereo unspecified): the growth inhibition in experiment [1] was -20.6%; in experiment [2], -6.5%; in experiment [3] it was -11.7%; in experiment [4], 19.8%; in experiment [5], 11.9%; in experiment [6] it was -4.9%.

Source of the values: PubChem BioAssay (NCI).
